For 20 compounds, growth inhibition results are on record in PubChem BioAssay (NCI).

Assay [1] can be described thus: NCI Yeast Anticancer Drug Screen. Data for the rad50 strain (AID 155).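 Note: 0% = growth of vehicle-only cultures of the same strain.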 To be noted: S. cerevisiae rad50 strain growth inhibition; at 50.0 µM; active compounds read high. Put shortly: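 Genetically altered yeast (DNA repair pathway); compound treatment; growth inhibition vs vehicle ctrl.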
Assay [2] can be described thus: NCI Yeast Anticancer Drug Screen. Data for the mec2-1 strain (AID 157). Particulars: S. cerevisiae mec2-1 strain, at 50.0 µM, active compounds read high. An outline of the steps:
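Vehicle-treated cultures served as reference for growth inhibition of compound-exposed mec2-1 yeast.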

Assay [3] is described as follows: NCI Yeast Anticancer Drug Screen. Data for the sgs1 mgt1 strain (AID 161).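 Note: 0% = growth of cultures given vehicle only.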 To be noted: S. cerevisiae sgs1 mgt1 strain, at 50.0 µM, active compounds read high. Put shortly:
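Test agents were incubated with a DNA-repair-mutant yeast strain. Growth was then read and compared against vehicle-treated controls.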

A short description of assay [4]: NCI Yeast Anticancer Drug Screen. Data for the cln2 rad14 strain (AID 165).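 Note: 0% = growth equal to vehicle treated cultures.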 Particulars: S. cerevisiae cln2 rad14 strain, at 50.0 µM, active compounds read high. An outline of the steps: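 Each compound was tested on cln2 rad14 yeast. Inhibition of growth was calculated against vehicle-exposed controls.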
Assay [5] is described as follows: NCI Yeast Anticancer Drug Screen. Data for the bub3 strain (AID 167). To be noted: S. cerevisiae bub3 mutant strain, at 50.0 µM, active compounds read high. An outline of the steps: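 Yeast carrying a defined mutation is treated with each compound, and growth is compared with that of vehicle-exposed cells to give inhibition.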
Assay [6] in a line: NCI Yeast Anticancer Drug Screen. Data for the mlh1 rad18 strain (AID 175). Particulars: S. cerevisiae mlh1 rad18 strain growth inhibition; at 50.0 µM; active compounds read high. An outline of the steps:
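Vehicle-treated cultures served as the reference for growth inhibition in a yeast strain carrying DNA damage repair alterations exposed to each compound.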

Each structure is given as a SMILES string. The panel holds about 79,000 compounds, 15% with a hit somewhere; the sample as a whole holds those more often. Values without a mark were called inactive. Active and inactive are the calls of the source. Cut-off read from the data, not from the text of the source: active = growth inhibition above about 70%; inactive = the rest.

With `CC1(O)C(O)C(O)C1(O)CO` (stereo not given) (tested in a mixture with another compound), the growth inhibition in assay [1] was 6.55%; in assay [2], -3.35%; in assay [3], 9.9%; in assay [4], -1.85%; in assay [5] it was -2.4%; in assay [6] it was -4.9%.
On to `C=CCNC(=S)NNC(=O)c1ccncc1`, for which the growth inhibition is -19.8% in assay [1]; -10.3% in assay [2]; -21.6% in assay [3]; -82.8% in assay [4]; 2.4% in assay [5]; -23.8% in assay [6].
For the compound `C=CCC(=S)NCCc1c[nH]c2ccccc12`, the growth inhibition was -12.2% in assay [1]; 2.4% in assay [2]; -5.5% in assay [3]; 2.55% in assay [4]; 11.8% in assay [5]; -18.9% in assay [6].
As to `CCOc1cc(/C=N/NC(=O)C(O)C(O)C(O)C(O)CO)ccc1O` (stereo not given), the growth inhibition was 1.5% in assay [1]; 38.6% in assay [2]; 27.9% in assay [3]; 4.45% in assay [4]; 39.8% in assay [5]; 30.6% in assay [6].
`CC(=O)/C(=C/n1c(=S)[nH]c2ccccc21)C(=O)Nc1ccc([N+](=O)[O-])cc1`: the growth inhibition in assay [1] was -17.5%; in assay [2], -2.75%; in assay [3], -13.9%; in assay [4] it was -8.9%; in assay [5], -14.1%; in assay [6] it was -13.2%.
Consider `NC(CSS(=O)(=O)O)=NCCCCC1CCCCC1`, for which the growth inhibition is -6.3% in assay [1]; -2.75% in assay [2]; 7.35% in assay [3]; -6.25% in assay [4]; 0.1% in assay [5]; 16.4% in assay [6].
With `COC(=O)Nc1cccc(OC(=O)Nc2cccc(Cl)c2)c1`, the growth inhibition in assay [1] was 10.3%; in assay [2], 25.2%; in assay [3], 26.6%; in assay [4], -2.85%; in assay [5], 31.4%; in assay [6] it was 1.4%.
As for `OCC(O)C(O)C(CN=Cc1ccccc1O)N=Cc1ccccc1O` (stereo not given), the growth inhibition in assay [1] was 5.05%; in assay [2], 1%; in assay [3] it was 3%; in assay [4], -26.1%; in assay [5] it was 12.9%; in assay [6], -2.45%.
Take `C=CCC(OC(=O)CC)c1ccc2c(c1)OCO2` (stereo not given): the growth inhibition in assay [1] is 7.3%; in assay [2] it was -11.6%; in assay [3] it was 5%; in assay [4], 4.05%; in assay [5], 9.3%; in assay [6], -11.9%.
Regarding `CCCCC(O)(CCCC)CC(C)C`, the growth inhibition was 8.4% in assay [1]; 19.5% in assay [2]; -2.4% in assay [3]; -19.9% in assay [4]; -16.7% in assay [5]; 5.85% in assay [6].
For the compound `COC(=O)C1(CC(=O)c2cccc3ccccc23)NC(=S)NC(=O)C1C#N` (stereo not given), the growth inhibition in assay [1] was 0.55%; in assay [2], 15.7%; in assay [3], -17.4%; in assay [4], -13.3%; in assay [5], -0.7%; in assay [6] it was -9.35%.
For `CN1N=C(c2ccccc2)C(C(c2ccccc2[N+](=O)[O-])C2C(=O)N(C)N=C2c2ccccc2)C1=O` (stereo not given), the growth inhibition was 46.8% in assay [1]; 34.6% in assay [2]; 8.5% in assay [3]; 3.4% in assay [4]; -3.4% in assay [5]; -2.1% in assay [6].
Take `O=C(Cl)C(c1ccccc1)N1C(=O)c2ccccc2C1=O` (stereo not given): the growth inhibition in assay [1] was 7.15%; in assay [2], 2.15%; in assay [3], 0%; in assay [4] it was -38.5%; in assay [5] it was -4%; in assay [6] it was 0.95%.
Consider `O=C(O)COc1ccc(C(=O)/C(SS/C(C(=O)c2ccc(OCC(=O)O)c(Cl)c2Cl)=C2\C=C(c3ccc(F)cc3)SS2)=C2/C=C(c3ccc(F)cc3)SS2)c(Cl)c1Cl`, for which the growth inhibition in assay [1] was -35%; in assay [2], -28.4%; in assay [3], -14.2%; in assay [4], 1.8%; in assay [5] it was -22.3%; in assay [6], 83.7% (active).
Turning to `C/C(=N\NC(N)=O)C1CCCc2ccccc21` (stereo not given), the growth inhibition is 2.45% in assay [1]; -15.3% in assay [2]; -9.8% in assay [3]; -6.55% in assay [4]; -10.3% in assay [5]; 10.2% in assay [6].
Regarding `OC(NN=C1CCCC1)(C(F)(F)Cl)C(F)(F)Cl`, the growth inhibition in assay [1] is -12.9%; in assay [2], -19.9%; in assay [3], -4.45%; in assay [4], -25.3%; in assay [5], -14.2%; in assay [6], 9.15%.
As to `O=C(OCCCCO)c1cc([N+](=O)[O-])cc([N+](=O)[O-])c1`, the growth inhibition was -12.8% in assay [1]; 13.9% in assay [2]; 0.1% in assay [3]; 0.7% in assay [4]; 12.1% in assay [5]; -27.9% in assay [6].
As to `COc1ccc(/C=N/N2CN(C(C)C(=O)O)C(C)(O)N=C2N)cc1OC` (stereo not given), the growth inhibition is -14.2% in assay [1]; -33.8% in assay [2]; -20.7% in assay [3]; -8.95% in assay [4]; -25.6% in assay [5]; -50.8% in assay [6].
On to `O=C(O)/C=C/C(=O)Nc1cccc2c1Cc1ccccc1-2`, for which the growth inhibition was -7.2% in assay [1]; 9% in assay [2]; 20.9% in assay [3]; -29.5% in assay [4]; -4.3% in assay [5]; 19.9% in assay [6].
For `CN(C)C1C(CO)C(CO)C1(C)C` (stereo not given), the growth inhibition was -5.5% in assay [1]; -8.5% in assay [2]; -3.9% in assay [3]; -11.9% in assay [4]; -2.25% in assay [5]; -7.55% in assay [6].
